Experimental findings from PubChem BioAssay (Tox21) are described below.

Molecules are shown by their SMILES. Where “and” joins values, the source holds several entries; their conditions need not be identical. Equal values may be shown once. Records with an inconclusive call do not appear. A structure can be active in one record and inactive in another. Calls of active or inactive are those of the source. Unless noted, calls follow the shape of the dose curve; as a rule, active = well fitted curve in the direction sought with a large enough effect in the repeat runs; inconclusive = weak or mixed curves; inactive = no such curve, though single readings can be large; an effect the other way counts as inactive or inconclusive.

Assay [1] in a line: qHTS assay to identify small molecule phospholipidosis (PLD) inducers (AID 1259344; active = well fitted curve in the direction sought with a large enough effect; an effect the other way counts as inactive or inconclusive). In a few lines: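 Read-out is LipidTOX Red fluorescence (ex 595/em 615) imaged in HepG2 cells after 24 h compound exposure at 37 C, with Hoechst nuclear counterstain (ex 352/em 461) allowing per-cell normalisation.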
Assay [2] can be described thus: qHTS assay to identify small molecule HDAC inhibitors (AID 1259364).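 Also: wild-type HCT-116 cells with endogenous class I/II HDAC activity; top concentration of the series differs between compounds; nearly all actives have a fitted effect of over 45% in size.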 The method, boiled down: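 Cells (HCT-116, wild type) are seeded at 1,500 per well, incubated overnight, treated with compound in DMSO for 2 hr, then developed with HDAC-Glo I/II reagent for 30 min at room temperature.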
Assay [3] in a line: qHTS assay to identify small molecule HDAC inhibitors - cell viability counter screen (AID 1259365). Also: nearly all actives have a fitted effect of over 50% in size. Also: potency is read from the fitted curve at half-maximal effect. As to activity change, negative = cytotoxicity: series mostly up to about 92 µM. The method, boiled down: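 After overnight seeding at 1,500 cells per well, wild-type HCT-116 cultures took up compounds in DMSO for 2hr at 37 C. Viable cell content came from luminescence with CellTiter-Glo.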
In general terms: In qHTS, concentration-response curves come from the screen itself.

Assay [4] in a line: qHTS assay to identify small molecule agonists of the sonic hedgehog signaling (Shh) pathway - cell viability counter screen (AID 1259366). Also: nearly all actives have a fitted effect of over 50% in size. Also: potency is read from the fitted curve at half-maximal effect. The method, boiled down:
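Same-well cytotoxicity read. Gli1-Luc reporter 3T3 cells; compounds 24hr, 37C/5% CO2; CellTiter-Fluor fluorescence.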

Assay [5] is described as follows: qHTS assay to identify small molecule antagonists of the sonic hedgehog signaling (Shh) pathway - cell viability counter screen (AID 1259367). Also: nearly all actives have a fitted effect of over 55% in size. Also: potency is read from the fitted curve at half-maximal effect. In a few lines:
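Fluorescence read-out (CellTiter-Fluor, 1 hr at 37C) taken after 23 hr compound treatment of 3T3 Gli1-Luc cells stimulated with conditioned medium. Cells were seeded at 2,000 per well and pre-incubated 4 hr.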

Assay [6] is described as follows: qHTS assay to identify small molecule agonists of the sonic hedgehog signaling (Shh) pathway (AID 1259368; calls by dose curve;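 also: NIH/3T3-derived 3T3Gli1-Luc cells carrying a stable Gli1-driven firefly luciferase reporter; series mostly up to about 92 µM; nearly all actives have a fitted effect of over 15% in size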). In a few lines: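 Cells of a mouse NIH/3T3 clone stably expressing luciferase under the Gli1 transcriptional response element are exposed to test chemicals for 24 hr at 37 C. Pathway activation is detected as a rise in luminescence.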
The nature of assay [7]: qHTS assay to identify small molecule antagonists of the sonic hedgehog signaling (Shh) pathway (AID 1259369; calls by dose curve; also: nearly all actives have a fitted effect of over 45% in size; also: potency is read from the fitted curve at half-maximal effect). The method, boiled down:
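Cells are plated and held 4hr at 37 C, compounds (DMSO) are pinned in, conditioned medium is added to stimulate the pathway, and after 24hr luciferase reagent is added for 30min before luminescence is read.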

The nature of assay [8]: qHTS assay to identify small molecule agonists of the androgen receptor (AR) signaling pathway in the presence of an antagonist - cell viability counter screen (AID 1259379). Also: nearly all actives have a fitted effect of over 25% in size. Also: potency is read from the fitted curve at half-maximal effect.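 As to activity change, negative = cytotoxicity: MDA-kb2 human breast cancer cells carrying an MMTV luciferase reporter; series mostly up to about 92 µM.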 The method, boiled down:
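Cytotoxicity is assessed by CellTiter-Fluor in MDA-kb2 cells carrying an MMTV-driven luciferase reporter. Cells receive 3.0uM nilutamide plus compounds at 15 concentrations and incubate 16 hr at 37C without CO2 before fluorescence reading.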

Assay [9] is described as follows: qHTS assay to identify small molecule agonists of the estrogen receptor beta (ER-beta) signaling pathway - cell viability counter screen (AID 1259380). Also: nearly all actives have a fitted effect of over 30% in size. Also: potency is read from the fitted curve at half-maximal effect. In a few lines: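 Cytotoxicity is measured in parallel with the reporter screen: after 16 hr compound exposure at 37C and a 2 hr LiveBLAzer step, CellTiter-Glo is added to the same ER-beta-UAS-bla HEK293T wells and luminescence read after 30 min.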

A short description of assay [10]: qHTS assay to identify small molecule antagonists of the estrogen receptor beta (ER-beta) signaling pathway - cell viability counter screen (AID 1259382). Also: nearly all actives have a fitted effect of over 55% in size. Also: potency is read from the fitted curve at half-maximal effect. As to activity change, negative = cytotoxicity: series mostly up to about 92 µM. In a few lines: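 Cytotoxicity counter screen multiplexed with the beta-lactamase antagonist assay: GripTite HEK293T ER-beta-bla cells were treated 16 hr with test chemicals in the presence of 1nM 17-beta-estradiol, and viability was measured by CellTiter-Glo.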

A short description of assay [11]: qHTS assay to identify small molecule agonists or antagonists of the thyroid stimulating hormone receptor (TSHR) signaling pathway - wild type cell line counter screen (AID 1259384; calls by dose curve). In a few lines: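 Wild-type Hek293 cells, 800/well, 18 h at 37C, then compound with Ro20-1724 for 30 min RT. cAMP by HTRF (cAMP-d2/anti-cAMP cryptate), 1 h RT, fluorescence read. 15 concentrations, triplicates.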

Assay [12] has as its target Thyrotropin receptor (Homo sapiens) (UniProt P16473). Briefly: qHTS assay to identify small molecule antagonists of the thyroid stimulating hormone receptor (TSHR) signaling pathway (AID 1259385; calls by dose curve; also: nearly all actives have a fitted effect of over 20% in size). In a few lines: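 TSHR-HEK293 cells (800/well) plated 18 h, then compounds with Ro20-1724 and TSH at 1.5 ng/mL final, 30 min at room temperature. cAMP quantified by HTRF (cAMP-d2/anti-cAMP-cryptate, 1 h); 15 concentrations in triplicate.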

Assay [13] is described as follows: qHTS assay to identify small molecule agonists of the estrogen receptor alpha (ER-alpha) signaling pathway in the presence of an antagonist - cell viability counter screen (AID 1259386).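 Also: cells exposed to compounds for 22 h at 37 °C before the viability read; nearly all actives have a fitted effect of over 30% in size.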 Also: potency is read from the fitted curve at half-maximal effect. As to activity change, negative = cytotoxicity: series mostly up to about 92 µM. In a few lines: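 Cytotoxicity was measured in parallel with the ERE-luciferase agonist screen, in the same wells. The cells were VM7Luc4E2, which endogenously express ER-alpha, and treatment was with compounds plus 10.0nM ICI-182,780 for 22hr.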

Assay [14] has as its target Progesterone receptor (Homo sapiens) (UniProt P06401). Briefly: qHTS assay to identify small molecule agonists of the progesterone receptor (PR) signaling pathway (AID 1346784; calls by dose curve; also: nearly all actives have a fitted effect of over 30% in size). In a few lines:
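Compounds were tested for PR agonism in HEK 293T cells bearing a beta-lactamase gene under UAS control. Treatment lasted 16 hr at 37C; signal came from fluorescence of a FRET substrate.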

Assay [15] addresses Estrogen receptor beta (Homo sapiens) (UniProt Q92731). Kind of assay: qHTS assay to identify small molecule agonists of the estrogen receptor beta (ER-beta) signaling pathway (AID 1259377; active = well fitted activation curve with a large enough effect in the signal ratio in the repeat runs, not every such curve was filed as active; the % refers to the signal ratio). In a few lines: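 Read-out: beta-lactamase FRET fluorescence. Cell line: ER-beta-UAS-bla HEK293T in 2% charcoal-stripped FBS. Exposure: 16 hr at 37C. Substrate step: 2 h at room temperature.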

For assay [16] the target is unchanged. Briefly: qHTS assay to identify small molecule antagonists of the estrogen receptor beta (ER-beta) signaling pathway (AID 1259378; active = well fitted inhibition curve with a large enough effect in the signal ratio in the repeat runs, not every such curve was filed as active; the % refers to the signal ratio). The method, boiled down: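 ER-beta-UAS-bla HEK293T cells in 2% charcoal-stripped FBS medium treated with compound plus 1nM final 17-beta-estradiol for 16 hr at 37C. Beta-lactamase reporter read by FRET substrate fluorescence after 2 hours at room temperature.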

In assay [17] the target is Estrogen receptor (Homo sapiens) (UniProt P03372). Kind of assay: qHTS assay to identify small molecule agonists of the estrogen receptor alpha (ER-alpha) signaling pathway in the presence of an antagonist (AID 1259383; calls by dose curve; also: top concentration of the series differs between compounds; nearly all actives have a fitted effect of over 15% in size). In a few lines: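 Agonist-mode confirmation in the presence of the ER antagonist ICI-182,780 at 10.0nM final. Breast-derived VM7Luc4E2 reporter cells were exposed to compounds for 22hr, and ERE-driven luciferase was quantified by luminescence.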
Estrogen receptor (Homo sapiens), sequence (P03372 whole entry, looked up): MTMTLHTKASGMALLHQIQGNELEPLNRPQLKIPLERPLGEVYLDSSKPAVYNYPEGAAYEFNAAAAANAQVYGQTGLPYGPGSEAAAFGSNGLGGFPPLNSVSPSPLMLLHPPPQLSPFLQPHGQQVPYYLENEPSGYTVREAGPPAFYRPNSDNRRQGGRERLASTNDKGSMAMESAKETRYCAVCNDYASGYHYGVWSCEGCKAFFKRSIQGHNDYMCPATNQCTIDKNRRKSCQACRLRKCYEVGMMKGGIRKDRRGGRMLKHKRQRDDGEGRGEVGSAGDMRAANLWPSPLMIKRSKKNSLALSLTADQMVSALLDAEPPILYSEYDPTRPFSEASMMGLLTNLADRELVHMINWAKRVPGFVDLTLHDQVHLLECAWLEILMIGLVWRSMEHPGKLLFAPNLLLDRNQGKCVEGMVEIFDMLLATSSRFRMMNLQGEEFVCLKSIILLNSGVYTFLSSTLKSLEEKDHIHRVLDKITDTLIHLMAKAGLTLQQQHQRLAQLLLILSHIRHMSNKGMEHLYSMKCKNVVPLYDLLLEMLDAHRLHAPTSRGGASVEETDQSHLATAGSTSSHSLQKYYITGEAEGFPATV

Assay [18] concerns the target Androgen receptor (Homo sapiens) (UniProt P10275). Briefly: qHTS assay to identify small molecule agonists of the androgen receptor (AR) signaling pathway in the presence of an antagonist (AID 1259381; calls by dose curve; also: nearly all actives have a fitted effect of over 15% in size). The method, boiled down:
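Agonist-mode confirmation screen: human MDA-kb2 cells stably expressing luciferase under an MMTV promoter bearing AR and GR response elements, co-treated with 3.0uM nilutamide (final). Luminescence measured after 16hr compound incubation.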
% is scaled to controls: 0 for no effect and ±100 for the full control effect.

Thyrotropin receptor (Homo sapiens), sequence (P16473 whole entry, looked up): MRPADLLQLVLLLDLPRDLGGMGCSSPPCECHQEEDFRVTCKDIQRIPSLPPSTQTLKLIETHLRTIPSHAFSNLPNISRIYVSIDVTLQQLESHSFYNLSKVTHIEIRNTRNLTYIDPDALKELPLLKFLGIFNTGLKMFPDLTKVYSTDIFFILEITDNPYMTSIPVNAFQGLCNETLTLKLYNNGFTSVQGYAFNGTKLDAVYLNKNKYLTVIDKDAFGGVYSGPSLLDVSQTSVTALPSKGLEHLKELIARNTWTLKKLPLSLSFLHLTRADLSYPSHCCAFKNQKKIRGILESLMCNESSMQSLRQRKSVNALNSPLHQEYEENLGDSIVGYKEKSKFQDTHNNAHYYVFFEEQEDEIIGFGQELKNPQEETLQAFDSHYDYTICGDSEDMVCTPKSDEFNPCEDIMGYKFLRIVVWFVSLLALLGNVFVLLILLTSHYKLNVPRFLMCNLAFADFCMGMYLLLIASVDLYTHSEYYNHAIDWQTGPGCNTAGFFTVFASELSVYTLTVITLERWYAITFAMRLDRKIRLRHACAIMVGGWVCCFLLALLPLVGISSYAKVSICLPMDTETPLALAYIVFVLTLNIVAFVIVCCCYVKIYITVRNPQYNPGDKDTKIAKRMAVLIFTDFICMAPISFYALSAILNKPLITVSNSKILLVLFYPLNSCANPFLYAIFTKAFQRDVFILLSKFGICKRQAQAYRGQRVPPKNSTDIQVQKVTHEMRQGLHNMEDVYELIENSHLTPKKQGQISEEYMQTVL
Progesterone receptor (Homo sapiens), sequence (P06401 whole entry, looked up): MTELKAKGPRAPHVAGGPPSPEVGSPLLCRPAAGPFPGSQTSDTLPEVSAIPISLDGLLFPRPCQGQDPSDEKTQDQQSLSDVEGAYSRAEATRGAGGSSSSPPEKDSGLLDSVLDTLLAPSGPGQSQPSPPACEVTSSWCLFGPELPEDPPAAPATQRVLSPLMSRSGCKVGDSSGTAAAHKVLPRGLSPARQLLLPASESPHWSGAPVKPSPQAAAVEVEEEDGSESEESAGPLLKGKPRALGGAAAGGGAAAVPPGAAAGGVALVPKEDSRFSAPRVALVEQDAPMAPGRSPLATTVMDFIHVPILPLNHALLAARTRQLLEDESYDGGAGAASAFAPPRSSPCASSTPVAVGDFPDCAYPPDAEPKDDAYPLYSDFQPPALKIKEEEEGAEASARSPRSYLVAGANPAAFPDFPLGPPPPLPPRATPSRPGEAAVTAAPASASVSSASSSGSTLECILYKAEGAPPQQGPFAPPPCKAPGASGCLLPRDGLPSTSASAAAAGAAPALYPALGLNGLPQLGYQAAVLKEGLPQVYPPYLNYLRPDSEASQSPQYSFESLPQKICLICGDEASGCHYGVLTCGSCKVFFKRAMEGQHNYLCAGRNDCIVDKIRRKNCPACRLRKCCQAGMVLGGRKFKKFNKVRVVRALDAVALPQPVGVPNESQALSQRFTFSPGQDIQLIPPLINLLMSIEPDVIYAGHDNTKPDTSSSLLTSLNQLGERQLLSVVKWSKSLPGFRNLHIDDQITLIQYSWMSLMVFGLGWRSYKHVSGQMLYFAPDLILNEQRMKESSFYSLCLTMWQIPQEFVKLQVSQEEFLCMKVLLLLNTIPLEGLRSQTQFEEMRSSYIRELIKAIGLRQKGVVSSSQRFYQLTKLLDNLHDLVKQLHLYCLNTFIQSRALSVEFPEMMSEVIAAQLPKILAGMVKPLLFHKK
Estrogen receptor beta (Homo sapiens), sequence (Q92731 whole entry, looked up): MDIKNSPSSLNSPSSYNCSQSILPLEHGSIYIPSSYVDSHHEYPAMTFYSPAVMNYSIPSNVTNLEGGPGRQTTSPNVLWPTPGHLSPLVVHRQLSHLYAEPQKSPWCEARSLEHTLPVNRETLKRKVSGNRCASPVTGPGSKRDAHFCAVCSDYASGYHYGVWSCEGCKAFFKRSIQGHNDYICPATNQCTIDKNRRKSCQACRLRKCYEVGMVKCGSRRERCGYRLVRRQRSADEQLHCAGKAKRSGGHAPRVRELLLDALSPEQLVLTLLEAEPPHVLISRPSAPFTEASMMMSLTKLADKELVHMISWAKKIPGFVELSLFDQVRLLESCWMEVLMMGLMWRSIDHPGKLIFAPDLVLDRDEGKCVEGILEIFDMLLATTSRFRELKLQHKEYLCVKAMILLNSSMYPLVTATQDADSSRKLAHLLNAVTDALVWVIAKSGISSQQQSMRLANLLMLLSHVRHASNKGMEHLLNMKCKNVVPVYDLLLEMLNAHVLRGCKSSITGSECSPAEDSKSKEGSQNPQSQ
Androgen receptor (Homo sapiens), sequence (P10275 whole entry, looked up): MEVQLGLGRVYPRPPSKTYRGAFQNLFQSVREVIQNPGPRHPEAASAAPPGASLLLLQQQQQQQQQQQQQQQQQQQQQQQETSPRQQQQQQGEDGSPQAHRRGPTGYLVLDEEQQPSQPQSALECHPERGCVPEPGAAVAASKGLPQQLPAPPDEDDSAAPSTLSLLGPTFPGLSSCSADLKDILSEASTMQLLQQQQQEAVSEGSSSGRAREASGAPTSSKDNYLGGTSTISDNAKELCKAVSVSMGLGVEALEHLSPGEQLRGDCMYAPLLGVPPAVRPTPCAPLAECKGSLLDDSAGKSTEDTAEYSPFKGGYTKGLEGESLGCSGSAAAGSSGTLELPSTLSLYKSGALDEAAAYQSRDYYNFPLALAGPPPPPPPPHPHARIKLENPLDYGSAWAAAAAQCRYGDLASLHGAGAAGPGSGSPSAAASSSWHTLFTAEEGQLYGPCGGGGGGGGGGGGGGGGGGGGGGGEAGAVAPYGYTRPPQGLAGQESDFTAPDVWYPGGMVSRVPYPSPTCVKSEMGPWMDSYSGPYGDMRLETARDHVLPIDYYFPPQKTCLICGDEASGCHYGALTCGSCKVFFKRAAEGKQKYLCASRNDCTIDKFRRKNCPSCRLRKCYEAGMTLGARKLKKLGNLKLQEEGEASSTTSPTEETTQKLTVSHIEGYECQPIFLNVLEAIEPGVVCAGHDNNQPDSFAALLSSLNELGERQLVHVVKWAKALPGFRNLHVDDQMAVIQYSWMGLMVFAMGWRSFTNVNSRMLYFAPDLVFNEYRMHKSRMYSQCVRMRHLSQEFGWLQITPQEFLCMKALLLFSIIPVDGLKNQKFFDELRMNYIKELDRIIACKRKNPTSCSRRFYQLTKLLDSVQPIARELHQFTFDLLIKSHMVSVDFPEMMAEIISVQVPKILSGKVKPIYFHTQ

In the case of `CC(NN)c1ccccc1` (stereo unspecified), the Potency entry in [1] and in assay [5] was “inactive” each time. The activity change, negative = inhibition in assay [2] was 0.741% [at 19 µM] (inactive); in [7], 19.3% [at 19 µM] (inactive); in [12] it was -2.3% [at 19 µM] (inactive). Moreover, the activity change, negative = cytotoxicity in assay [3] was 0.995% [at 19 µM] (inactive); in [8], -0.324% [at 19 µM] (inactive); in assay [9], -2.17% [at 19 µM] (inactive); in assay [10], 1.73% [at 19 µM] (inactive); in assay [13], -1.38% [at 19 µM] (inactive). In addition, in assay [4], the viability change, negative = cytotoxic is 2.68% [at 19 µM] (inactive). In addition, the activity change in [6] is 1.23% [at 18.9 µM, stronger effect = higher value] (inactive). For the same molecule, the cAMP activity change in assay [11] was 0.522% [at 18.9 µM] (inactive). For the same molecule, the activation in [14] is -0.517% [at 19 µM] (inactive).

As to `CN(C/C=C/C#CC(C)(C)C)Cc1cccc2ccccc12`, the Potency entry in assay [1], in assay [2], in assay [3], in assay [4], in assay [6] and in assay [7] was “inactive” each time. For the same molecule, the Potency entry in [8], in assay [12] and in [13] was “inactive” each time. Moreover, the Potency in assay [9] was 26.6 µM (active); in assay [10], 29.8 µM (active). Besides, in assay [11], the molecule was classed as inactive.

Take `Cc1onc(-c2ccccc2Cl)c1C(=O)N[C@@H]1C(=O)N2[C@@H]1SC(C)(C)[C@@H]2C(=O)O`: the Potency entry in assay [1], in assay [2], in [3], in assay [4], in assay [6] and in assay [7] was “inactive” in each case. In addition, the Potency entry in assay [15], in [16], in assay [9], in assay [10], in [17] and in [13] was “inactive” in each case. For the same molecule, the Potency entry in assay [14] was “inactive”. In addition, the outcome in assay [11] was inactive.

For `NC(=NCCCCCCN=C(N)/N=C(\N)Nc1ccc(Cl)cc1)/N=C(\N)Nc1ccc(Cl)cc1`, the Potency result in assay [1], in assay [2], in assay [12], in [13] and in assay [14] was “inactive” throughout. Besides, the Potency in [3] was 44.1 µM (active) and 60.8 µM (active) and inactive; in assay [4] it was 48.1 µM (active) and 24.8 µM (active) and 54.2 µM (active); in assay [5], 60.6 µM (active) and 43 µM (active) and inactive; in assay [7], 21.5 µM (active) and 27.2 µM (active) and 19.2 µM (active); in assay [8], 62.2 µM (active) and 60.8 µM (active) and inactive; in assay [10], 60.6 µM (active) and 48.3 µM (active) and 44.1 µM (active). Moreover, in assay [11], the outcome was inactive.

As to `O=C(Nc1ccc(Oc2ccc(Cl)cc2)c(Cl)c1)c1cc(I)cc(I)c1O`, the Potency entry in assay [1], in assay [2], in assay [3], in [4], in [5] and in [6] was “inactive” each time. In addition, the Potency in [7] was 29.8 µM (active); in assay [9] it was 11.9 µM (active). The call in assay [11] was inactive.

In the case of `OCCN(CCO)c1nc(N2CCCCC2)c2nc(N(CCO)CCO)nc(N3CCCCC3)c2n1`, the Potency entry in assay [1], in assay [2], in assay [3], in assay [18], in [10] and in assay [17] was “inactive” in each case. In assay [7], the Potency was 2.11 µM (active).

As to `CCN(CCC#N)c1ccc(N=Nc2c(Cl)cc([N+](=O)[O-])cc2Cl)cc1`, the Potency result in assay [3], in assay [4], in assay [6], in assay [7], in assay [17] and in [12] was “inactive” in each case. Moreover, the Potency in [8] is 17.2 µM (active); in assay [13], 8.63 µM (active). For the same molecule, in assay [11], the outcome was inactive.

For the molecule `CCC1OCC(COc2ccc(Oc3ccccc3)cc2)O1` (stereo unspecified), the Potency entry in [3], in assay [6], in assay [15], in [16], in [8] and in assay [9] was “inactive” in each case. For the same molecule, the Potency entry in [10], in assay [13] and in assay [14] was “inactive” each time. The Potency in [5] is 61.1 µM (active). For the same molecule, in assay [11], the molecule was called inactive.

As to `CCCCN1C(=O)[C@@H]([C@H](O)C2CCCCC2)NC(=O)C12CCN(Cc1ccc(Oc3ccc(C(=O)O)cc3)cc1)CC2`, the Potency result in assay [2], in assay [3], in assay [6], in assay [15], in assay [10] and in [17] was “inactive” each time. Besides, the Potency entry in assay [13] is “inactive”. In addition, the molecule was classed as inactive in assay [11].
